# Assay results reported in PubChem BioAssay.
# Calls of active or inactive are those of the source. Unless noted, how the calls were made is not given here.
# Legend:
# [1] = A549 cell viability effects, profiling panel, calcein-AM fluorescence, 48 h, basal (AID 1162); conditions: higher = more signal; further: test concentration not given here
# [2] = adipocyte viability effects, profiling panel, cell-based, 3T3-L1 adipocytes, calcein-AM fluorescence, 48 h, basal (AID 1163); conditions: 3T3-L1 adipocytes viability, higher = more signal; further: test concentration not given here
# [3] = HepG2 cell viability effects, profiling panel, calcein-AM fluorescence, 48 h, basal (AID 1164); conditions: higher = more signal; further: test concentration not given here
# [4] = MM1S cell viability effects, profiling panel, calcein-AM fluorescence, 48 h, basal (AID 1165); conditions: higher = more signal;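 further: viability of MM1S multiple myeloma cells under basal unstimulated conditions; test concentration not given here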
# [5] = basal RPMI8226 viability, no added stimulus, profiling panel, cell-based, calcein-AM fluorescence, 48 h, PK04 Diversity Set (AID 1166); conditions: RPMI8226 myeloma viability, higher = more signal;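 further: cells grown under basal conditions without added stimulus; test concentration not given here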
# [6] = basal HepG2 mitochondrial membrane potential changes, profiling panel, cell-based, JC-1 fluorescence, 24 h, 100 nL compound (AID 1167); conditions: higher = more signal; further: test concentration not given here
# [7] = basal 3T3-L1 adipocyte mitochondrial potential changes, profiling panel, cell-based, JC-1 fluorescence, 3T3-L1 adipocytes, 24 h, 100 nL compound (AID 1168); conditions: JC-1 mitochondrial fluorescence, higher = more signal, called active from +8 up or from −8 down; further: test concentration not given here
# [8] = basal RPMI8226 mitochondrial membrane potential changes, profiling panel, cell-based, JC-1 fluorescence, 24 h, 100 nL compound (AID 1169); conditions: RPMI8226 myeloma, JC-1 mitochondrial potential fluorescence, higher = more signal; further: test concentration not given here
# [9] = basal MM1S mitochondrial membrane potential changes, profiling panel, cell-based, JC-1 fluorescence, 24 h, 100 nL compound (AID 1170); conditions: higher = more signal; further: test concentration not given here
# [10] = A549 lung cancer cell viability effects, profiling panel, resazurin fluorescence, 24 h, PK04 Diversity Set (AID 1171); conditions: higher = more signal, called active from +8 up or from −8 down; further: test concentration not given here
# [11] = HepG2 liver cancer cell viability effects, profiling panel, resazurin fluorescence, 24 h, PK04 Diversity Set (AID 1172); conditions: higher = more signal; further: test concentration not given here
# [12] = basal S. cerevisiae growth modulation, no modifier, primary screen, OD600, strain BY4716, 24 h, basal condition (AID 1173); conditions: OD600, 24 h, higher = more signal, called active from +8 up or from −8 down
# [13] = MM1S myeloma cell viability, profiling panel, resazurin fluorescence, basal, 24 h, PK04 Diversity Set (AID 1174); conditions: higher = more signal, called active from +8 up or from −8 down;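 further: MM1S multiple myeloma cell line; test concentration not given here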
# [14] = target: Dihydroorotate dehydrogenase (quinone), mitochondrial (Plasmodium falciparum (isolate 3D7)) (UniProt Q08210); test: PfDHODH enzyme inhibitors, primary screen, biochemical, C-terminal His tag, absorbance 600 nm (AID 1175); conditions: DCIP absorbance 600 nm, higher = more signal, called active from +8 up or from −8 down;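 further: recombinant parasite enzyme with a five histidine tag at its C terminus; test concentration not given here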
# [15] = P. aeruginosa biofilm formation inhibitors, primary screen, strain PAO1, LB-PBS medium, absorbance 600 nm (AID 1176); further: test concentration not given here; conditions: P. aeruginosa PAO1 growth/biofilm, A600, 12 h; higher = more signal
# [16] = S. cerevisiae RM11-1a growth modifiers, primary screen, strain RM11-1a, OD600, basal, 24 h (AID 1177); conditions: OD600, 24 h, higher = more signal, called active from +8 up or from −8 down;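 further: cultures grown under basal conditions with no added stressor; test concentration not given here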
# [17] = E. coli acrAB mutant growth effects, primary screen, E. coli filamentation inducers, strain DRC39, OD650, 24 h (AID 1178); conditions: higher = more signal, called active from +8 up or from −8 down;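 further: growth measured as culture turbidity by optical density at 650 nm; test concentration not given here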
# [18] = E. coli acrAB mutant growth effects, primary screen, E. coli filamentation inducers, strain DRC39, OD650, 48 h (AID 1179);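 further: screen aims at cell division blockers that make cells filament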; conditions: E. coli DRC39 delta-acrAB growth, higher = more signal, called active from +8 up or from −8 down
# [19] = RPMI8226 myeloma cell viability, profiling panel, resazurin fluorescence, basal, 24 h, PK04 Diversity Set (AID 1180); conditions: higher = more signal;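 further: RPMI8826 multiple myeloma cell line at 5000 cells per well; test concentration not given here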
# [20] = target: E3 ubiquitin-protein ligase XIAP (Homo sapiens) (UniProt P98170); test: XIAP binders, primary screen, biophysical, small-molecule microarray, fluorescence 635 nm (AID 1181); conditions: small-molecule microarray binding, higher = more signal;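 further: score merges 667 nm emission and signal to noise over triplicate slides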
# Sequence of E3 ubiquitin-protein ligase XIAP (Homo sapiens) (P98170 whole entry, looked up): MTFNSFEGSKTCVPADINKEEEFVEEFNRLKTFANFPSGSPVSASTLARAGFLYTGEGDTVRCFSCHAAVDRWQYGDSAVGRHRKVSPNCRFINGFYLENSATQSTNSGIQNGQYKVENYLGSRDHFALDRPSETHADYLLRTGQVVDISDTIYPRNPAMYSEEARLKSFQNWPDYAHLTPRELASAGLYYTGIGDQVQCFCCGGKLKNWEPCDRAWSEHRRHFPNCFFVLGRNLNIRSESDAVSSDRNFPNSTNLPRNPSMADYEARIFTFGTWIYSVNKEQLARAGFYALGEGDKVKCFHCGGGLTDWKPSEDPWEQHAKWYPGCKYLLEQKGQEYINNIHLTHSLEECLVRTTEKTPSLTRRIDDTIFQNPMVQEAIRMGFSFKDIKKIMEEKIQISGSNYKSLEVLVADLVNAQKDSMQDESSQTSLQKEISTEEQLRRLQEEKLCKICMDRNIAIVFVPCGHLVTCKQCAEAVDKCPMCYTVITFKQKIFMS
# Sequence of Dihydroorotate dehydrogenase (quinone), mitochondrial (Plasmodium falciparum (isolate 3D7)) (Q08210 whole entry, looked up): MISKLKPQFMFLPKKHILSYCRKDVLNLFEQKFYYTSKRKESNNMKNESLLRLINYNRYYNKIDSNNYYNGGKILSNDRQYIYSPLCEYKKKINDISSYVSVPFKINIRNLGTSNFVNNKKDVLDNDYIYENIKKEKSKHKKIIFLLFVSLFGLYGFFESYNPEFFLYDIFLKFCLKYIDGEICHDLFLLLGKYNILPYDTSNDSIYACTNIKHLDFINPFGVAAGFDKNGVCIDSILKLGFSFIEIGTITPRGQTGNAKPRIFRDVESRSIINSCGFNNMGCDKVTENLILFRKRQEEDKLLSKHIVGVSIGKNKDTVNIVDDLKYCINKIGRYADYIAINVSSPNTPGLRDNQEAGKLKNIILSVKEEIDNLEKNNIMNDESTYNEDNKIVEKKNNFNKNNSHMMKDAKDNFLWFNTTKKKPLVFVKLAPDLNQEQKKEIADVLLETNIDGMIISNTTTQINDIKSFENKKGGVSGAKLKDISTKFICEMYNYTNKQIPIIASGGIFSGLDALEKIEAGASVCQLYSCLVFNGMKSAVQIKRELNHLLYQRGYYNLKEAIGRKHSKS
Structure (SMILES),z-score [1],z-score [2],z-score [3],z-score [4],z-score [5],z-score [6],z-score [7],z-score [8],z-score [9],z-score [10],z-score [11],z-score [12],z-score [13],composite z-score [14],z-score [15],z-score [16],z-score [17],z-score [18],z-score [19],composite z-score [20]
COCCCNC(=O)[C@@H]1c2ccccc2C(=O)N(Cc2ccccc2Cl)[C@H]1c1ccc(CO)cc1,0.897,-0.137,1.84,0.448,1.28,2.87,0.385 (inactive),-0.21,0.418,-0.028 (inactive),-0.378,-0.259 (inactive),0.655 (inactive),-0.636 (inactive),0.692 (inactive),-1.02 (inactive),0.987 (inactive),1.16 (inactive),0.871,0.78
C=C(CCCC)/C(=C/C[C@@H](OC(=O)c1ccncc1)c1ccc(OCCO)cc1)c1cc(C(=O)OC)ccc1OC,0.941,-0.18,1.86,-0.61,-0.385,2.46,-0.451 (inactive),-0.728,-0.969,0.998 (inactive),0.691,1.1 (inactive),0.234 (inactive),-0.265 (inactive),-0.39 (inactive),0.826 (inactive),0.885 (inactive),0.868 (inactive),0.572,-0.141
CC(C)NC(=O)[C@@]1(c2ccc([N+](=O)[O-])cc2)CC(=O)N(C2CCCCC2)[C@@H]1c1ccc(CO)cc1I,1.92,1,0.243,-2.24,-2.58,1.29,0.484 (inactive),-0.169,0.521,0.465 (inactive),-0.752,-0.148 (inactive),0.507 (inactive),0.968 (inactive),-0.0469 (inactive),1.4 (inactive),0.543 (inactive),0.0026 (inactive),0.636,-0.177
C=CCC(OC(C)=O)[C@@H]1[C@@H](N(Cc2ccc(-c3cccc(C(F)(F)F)c3)o2)C(=O)c2ccc(C)cc2)c2cc(OCCCO)ccc2N1C(=O)Cc1ccc2ccccc2c1 (stereo not given in full),0.474,0.9,0.544,-0.886,0.707,2.75,0.417 (inactive),1.01,-0.554,0.379 (inactive),0.358,-0.219 (inactive),0.837 (inactive),-0.802 (inactive),-0.312 (inactive),0.476 (inactive),-0.333 (inactive),0.409 (inactive),1.22,-0.0286
C=CCOC(=O)[C@H]1[C@@H]2C(=O)O[C@@H](c3ccccc3)[C@@H](c3ccccc3)N2[C@@H](c2ccc(OCCOC(=O)[C@@H]3C[C@@H]4C(=O)N[C@@H](CCCCNC(C)=O)C(=O)N4[C@@H]3c3ccc(O)cc3)cc2)[C@]12C(=O)Nc1ccccc12,-0.41,1.85,-0.578,-0.0774,-0.133,-1.7,0.703 (inactive),-0.611,-0.95,-1.57 (inactive),-0.707,0.857 (inactive),-0.0524 (inactive),0.0572 (inactive),1.83 (inactive),1.74 (inactive),-0.605 (inactive),-1.35 (inactive),-0.407,-0.0018
COC(=O)[C@@]1(Cc2ccccc2)[C@H]2c3cc(C(=O)N4CCCC4)n(Cc4ccc(S(C)(=O)=O)cc4)c3C[C@H]2CN1C(=O)c1ccccc1,-0.235,0.949,-0.838,-1.09,-1.68,2.43,-1.62 (inactive),0.148,-0.659,0.142 (inactive),-0.837,0.912 (inactive),-0.774 (inactive),-0.467 (inactive),0.206 (inactive),-0.33 (inactive),-1.33 (inactive),-0.195 (inactive),-1.14,-0.105
O=C1N(Cc2ccccc2)c2ccccc2[C@@H]2OC(c3ccc(OCCCO)cc3)=N[C@]12CCS(=O)(=O)c1ccccc1,-0.221,0.0205,0.455,-0.527,0.144,-1.33,1.86 (inactive),-0.669,-0.605,0.404 (inactive),-0.477,1.48 (inactive),-0.444 (inactive),-0.244 (inactive),1.71 (inactive),2.25 (inactive),-0.0853 (inactive),-0.292 (inactive),-0.18,-0.0918
COCCOC(=O)N1C(=O)[C@@]2(c3cc(C#Cc4ccc(OC)cc4)ccc31)[C@H](c1ccc(O)cc1)N1[C@H](c3ccccc3)[C@H](c3ccccc3)OC(=O)[C@H]1[C@@H]2C(=O)N1CCc2cc(OC)c(OC)cc2C1,-0.548,1.22,-0.486,-0.0636,-0.063,0.793,2.76 (inactive),0.188,0.108,0.776 (inactive),0.28,-0.465 (inactive),-0.0918 (inactive),-0.463 (inactive),0.457 (inactive),-0.694 (inactive),-0.232 (inactive),-0.779 (inactive),0.572,-0.197
COC(=O)C(CC#Cc1ccc2c(c1)[C@]1(C(=O)N2)[C@H](c2ccc(OCCO)cc2)N2[C@H](c3ccccc3)[C@H](c3ccccc3)OC(=O)[C@H]2[C@@H]1C(=O)Nc1nc2ccccc2s1)C(=O)OC,0.214,0.368,0.94,-2.56,-2.73,-2.98,1.67 (inactive),-1.11,-1.29,0.84 (inactive),1.51,2.09 (inactive),0.932 (inactive),-0.983 (inactive),2.98 (inactive),3.16 (inactive),1.01 (inactive),0.824 (inactive),-0.257,-0.138
